The supplement of paper PMC13380429

Tested on: Vero E6 infected with SARS-CoV-2
Test: morphology score (similarity to uninfected cells); higher = more like uninfected cells
Details: 24 h

SMILES	morphology score
CC(=O)c1ccc2c(c1)N(CCCN1CCN(CCO)CC1)c1ccccc1S2 [acetophenazine] (10 µM)	0.201
Cc1nccn1CCC(C(N)=O)(c1ccccc1)c1ccccc1 [imidafenacin] (10 µM)	0.133
NNC(=O)CSc1nc2scc(-c3ccccc3)c2c(=O)n1-c1ccccc1 (10 µM)	-0.0192
Clc1cccc(SC2CCNCC2)n1 [anpirtoline] (10 µM)	0.0464
O=C1c2ccccc2C(=O)C1c1ccccc1 [phenindione] (10 µM)	-0.000221
CS(=O)(=O)c1ccc(-c2cnc(NCc3ccco3)n3cnnc23)cc1 (10 µM)	0.197
CSc1ccc(C(=O)/C=C/c2cc(C)c(OC(C)(C)C(=O)O)c(C)c2)cc1 [elafibranor] (10 µM)	0.00446
C=C1C[C@@]2(O)O[C@@]3(C[C@H]2C(C)C)[C@@H](C)CC[C@@H]13 [curcumol] (10 µM)	0.157
CC(C)(O)CS(=O)(=O)Nc1ccc2c(c1)CCN(C(=O)COc1cccnc1)C2 [Nampt-IN-1] (10 µM)	-0.0571
O=C(NCCN1CCOCC1)c1ccc(Cl)cc1 [moclobemide] (10 µM)	0.182
CCCCCCCCc1ccc(-c2ccc(C(=O)O)cc2)cc1 (10 µM)	-0.0106
CCOc1cc(OCC)c(C(=O)CCC(=O)O)cc1OCC [trepibutone] (10 µM)	-0.0558
C=CC(C)(C)c1cc(/C=C/C(=O)c2ccc(O)cc2)c(OC)cc1O [licochalcone-A] (10 µM)	-0.0626
COc1ccc(S(=O)(=O)Nc2cccnc2Nc2ccc(O)cc2)cc1 (10 µM)	-0.213
